The list is not random: actives were taken first. Their share in the collection is about 1.2%.
Six1-Eya2 blk: Six1/Eya2 interaction inhibition; AID 651725; 360,000 tested, 0.56% active; activity change, % (no concentration beside the values); AlphaScreen GST-Six1/His-Eya2 binding, biochemical; stronger effect = lower value
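Compounds are tested against tagged Six1 and Eya2 proteins bridged by glutathione donor and nickel acceptor beads; after a one-hour incubation at 37 °C without light, AlphaScreen emission is recorded.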
pAkt inh: blocks phosphorylation of Akt. Neuro2A IGF-stimulated pAkt S473 HTRF, 20 min; stronger effect = lower value. activity change, % for hits at 50 µM. 360,000 tested, 0.32% active; in the data active = activity change below about -80%; inconclusive = mostly about -51% to -80%
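Single-point screen (50 µM final compound) in Neuro2A cells stimulated 20 min with 6 nM IGF at 37 deg C. After lysis, Ser473-phosphorylated Akt read by HTRF (ex 330 nm, em 615/665 nm) as the 665/615 ratio.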
CtBP-E1A blk: blocks the CtBP interaction with E1A | 340,000 tested, 0.49% active | AlphaScreen GST-E1A/His-CtBP binding, 1536-well; stronger effect = lower value | activity change, % (test concentration not listed)
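AlphaScreen with 125 nM GST-E1A and 125 nM His-CtBP (5X stocks) in Tris pH 8.0, 300 mM NaCl, BSA, Tween 20, TCEP. Compounds preincubated 2 h at 37 deg C, then glutathione donor/nickel acceptor beads added for 1 h at 37 deg C in dark.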
CCT chaperon mod: cytosolic chaperonin activity modulation; activity change, % (test concentration not listed), hits read low; 360,000 tested, 0.3% active; purified chaperonin ATPase assay, HTRF ADP detection, 30 min; in the data active = activity change below about -30%
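TRiC (40 or 20 nM final, by batch activity) in 30 mM Tris pH 7.4, 100 mM KCl, 5 mM MgCl2, 1 mM DTT was treated with compound at 76 uM single dose, then 10 uM ATP, 30 min at 37 °C. ADP was read by HTRF Transcreener.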
An asterisk follows results filed as active; i = inactive; ? = inconclusive; nt = no result shown. Rule as the data show it, unless noted: active = activity change below about -65%; inconclusive = mostly about -30% to -63%; inactive = weaker than that. % is scaled to controls: 0 for no effect and ±100 for the full control effect.

SMILES	Six1-Eya2 blk	pAkt inh	CtBP-E1A blk	CCT chaperon mod
Oc1c(Cl)cccc1Cc1cc(Cl)cc(Cl)c1O	-27.8	i	?	-0.1
C=Cn1ccnc1P(=S)(c1nccn1C=C)c1nccn1C=C	?	i	-90.9*	0.5
CCCCc1ccc(C(=O)O)nc1	-87.4*	i	-68.2*	-0.8
Cc1ccccc1-n1c(O)c(/C=N/NC(=O)c2ccccc2O)c(=O)[nH]c1=S	-91.7*	i	-101.3*	-2.5
CN(C)C1C(=O)C(C(N)=O)=C(O)C2(O)C(=O)C3=C(O)c4c(O)cccc4C(C)(O)C3C(O)C12 (stereo not drawn)	?	i	-68.5*	-1.1
O=C(N/N=C/c1c(O)n(Cc2ccc(F)cc2)c(=O)[nH]c1=O)c1ccccc1	-73.7*	i	-80.6*	-3.1
CCOC(=O)C1C(=O)N(C)C2(C)CC1c1ccccc1O2 (stereo not drawn)	3.1	-114.2%*	4.0	0.5
O=C(N/N=C/c1c(O)n(-c2ccccc2)c(=S)[nH]c1=O)c1ccccc1	-92.0*	i	-89.1*	3.8
COC(=O)C1=C(c2ccc(F)cc2OCc2ccccc2)C[C@@H]2CC[C@H]1N2C(=O)NCCCc1ccccc1	-14.2	i	-8.0	-1.6
Cc1cccc(N=Nc2ccc(N(C)C)cc2)c1	-71.9*	i	?	0.1
COC(=O)N1Cc2ccccc2-n2nncc2C1	7.3	i	0.4	0.3
COc1ccc(-n2c(SCCN(C)C)nc3ccccc3c2=O)cc1	13.9	i	3.4	-112.6*
Cn1c(O)c(/C=N/NC(=O)c2ccncc2)c(=O)[nH]c1=S	-14.3	i	nt	-0.9
C=Cn1ccnc1P(=S)(c1nccn1C=C)C1CCCCC1	-0.7	i	-8.7	-76.7*
O=C(N/N=C/c1c(O)n(CCC2=CCCCC2)c(=S)[nH]c1=O)c1ccccc1	-30.0	i	-27.9	0.0
COc1ccc(CCn2c(O)c(C=NCc3cccnc3)c(=O)[nH]c2=O)cc1OC	-0.6	i	3.0	-0.7
O=C(NCCN1CCC2(CC1)C(=O)NCN2c1cccc(F)c1)c1ccc2ccccc2c1	-17.3	i	-16.3	-0.6
C=CCn1c(O)c(/C=N/NC(=O)c2ccncc2)c(=O)[nH]c1=O	?	i	-19.5	-2.5
COc1ccc(-n2nnnc2C(c2cccs2)N2CCC3(CC2)C(=O)NCN3c2ccccc2)cc1 (stereo not drawn)	-21.6	i	-14.6	-2.3
Cc1c(N=Nc2c(O)n(-c3ccc(Br)cc3)c(=O)[nH]c2=O)c(=O)n(-c2ccccc2)n1C	-92.1*	i	-93.7*	-0.6
Cc1ccc(C(O)(C(=O)OC(C)C)C(O)c2ccc(F)cc2)cc1 (stereo not drawn)	1.6	i	-7.0	nt
Nc1ccccc1N=Cc1c(O)n(CCC2=CCCCC2)c(=O)[nH]c1=O	-2.6	-115.5%*	-8.8	2.4
COc1ccc(-n2c(-c3ccccc3F)nc3ccccc3c2=O)cc1	1.6	i	-1.3	-1.9
O=C(N/N=C/c1c(O)n(CCC2=CCCCC2)c(=O)[nH]c1=O)c1ccccc1	?	i	?	-4.7
COc1ccc(OC)c(N=Cc2c(O)[nH]c(=O)[nH]c2=O)c1	-10.3	i	nt	1.0
SMILES	Six1-Eya2 blk	pAkt inh	CtBP-E1A blk	CCT chaperon mod
COc1ccc(C2CC(c3c(O)n(CCc4ccccc4)c(=O)[nH]c3=O)=NN2)cc1OC (stereo not drawn)	-67.6*	i	-25.8	0.7
O=c1[nH]c(=S)n(C2CC2)c(O)c1C=NCc1ccc(F)cc1	0.5	i	-11.9	0.7
CC(C)N1CCN(Cc2c[nH]c3ccccc23)CC1CCO (stereo not drawn)	2.2	i	-3.9	-2.0
COc1ccc(OC)c(N2C(=O)/C(=C/c3ccco3)C(=O)NC2=S)c1	-70.6*	i	-9.7	-2.1
C[C@@]12CC[C@@H](c3cc4c(cc3C1)OCO4)N2c1ccccc1	-25.2	i	-3.7	nt
Cn1c(O)c(C=NC2CCCCC2)c(=O)[nH]c1=S	-7.9	i	4.4	-1.0
CCC(=Nc1ccc2c(c1)CCC2)c1c(O)n(-c2ccc(OC)cc2)c(=O)[nH]c1=O	-17.3	i	1.6	-0.9
Cn1c(=O)c2c(nc(N/N=C/c3c(O)n(C4CCCCC4)c(=S)[nH]c3=O)n2C)n(C)c1=O	-81.2*	i	?	-0.5
O=C(NCC1=C(c2cccc3ccccc23)C[C@@H]2CC[C@H]1N2Cc1ccco1)c1ccc([N+](=O)[O-])cc1	?	i	?	0.5
CCOC(=O)[C@]1(C#N)[C@@H]2C=CC(C(C)=O)=CN2[C@@H](C(N)=O)[C@@H]1c1ccsc1	-11.4	-105.8%*	5.6	-0.8
CN(C)CCCN=Cc1c(O)n(CCc2ccc(F)cc2)c(=O)[nH]c1=O	-0.4	-119.9%*	-1.0	-1.6
O=C(Cc1ccccc1)N1CCN(Cc2ccccc2Cl)CC1	1.1	i	nt	-0.8
COC(=O)C1=C(c2cccc(OCc3ccccc3)c2)C[C@@H]2CC[C@H]1N2C(=O)NCc1ccccc1OC	-5.3	i	-29.6	-1.5
COC(=O)C1=C(c2cc3ccccc3s2)C[C@@H]2CC[C@H]1N2C(=O)NC1CCCCC1	-11.9	i	-2.2	-1.6
CC1CN1c1cc2c(c3c1ccn3C)C1CCC2C1 (stereo not drawn)	-16.7	i	-15.7	0.4
COc1cc2cc(C(=O)N3CC(COS(C)(=O)=O)c4ccc(O)cc43)[nH]c2c(OC)c1OC (stereo not drawn)	?	i	2.6	-2.0
O=c1[nH]c(=O)n(Cc2ccco2)c(O)c1C=NCc1cccs1	-3.1	-92.9%*	-3.1	0.4
CCOC(=O)[C@]12Cc3cc(Cl)ccc3[C@H]1N(C1CCCCC1)C(=O)c1cc(OC)ccc12	-6.5	i	-14.6	2.4
